From PubChem BioAssay (EPA / NIEHS) come the findings set out here.

Experiment [1] can be described thus: ATG_E_Box_CIS: Attagene CIS-FACTORIAL HepG2 Assay for human Enhancer Box (E-box) (AID 2282936). The note with it: HepG2 E-box cis-reporter transcription, actives raise or lower the signal. In outline: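 Cells: HepG2 (human liver), transient MRTU transfection. Exposure 24 h. RNA → oligo(dT) RT → PCR → 6-FAM label → HpaI → CE. Activity fitted both directions relative to DMSO.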

Experiment [2] is described as follows: ATG_M_61_CIS: Attagene CIS-FACTORIAL HepG2 Assay for M61 Transcription Factor (Internal Marker) (AID 2282937). To be noted: HepG2 Attagene CIS-FACTORIAL M61 internal marker reporter; actives raise or lower the signal. In outline: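 This endpoint serves as an internal background control within a multiplexed HepG2 cis-reporter panel. Cells are exposed for 24 h; reporter mRNA is amplified, fluorescently labelled and sized by capillary electrophoresis, with DMSO as negative control.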

Experiment [3] in a line: ATG_EGR_CIS: Attagene CIS-FACTORIAL HepG2 Assay for human Early Growth Response 1 (EGR1) (AID 2282938). The note with it: HepG2 Attagene CIS-FACTORIAL EGR reporter mRNA; actives raise or lower the signal. The method, boiled down:
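HepG2, transient MRTU transfection (cis promoters), 24 h compound. RNA → RT (oligo-dT) → PCR → 6-FAM labelling → HpaI cut → CE fluorescence. Bidirectional fit, DMSO baseline.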

Experiment [4] is described as follows: ATG_M_19_CIS: Attagene CIS-FACTORIAL HepG2 Assay for M19 Transcription Factor (Internal Marker) (AID 2282939). The note with it: HepG2 Attagene CIS-FACTORIAL M19 internal marker reporter; actives raise or lower the signal. The method, boiled down:
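Readout: fluorescent reporter-transcript fragments by capillary electrophoresis after RT-PCR. Human HepG2 liver cells carried transfected MRTU constructs reporting endogenous transcription-factor activity; exposure 24 h. Gain or loss of signal fitted relative to DMSO.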

Experiment [5] can be described thus: ATG_ERE_CIS: Attagene CIS-FACTORIAL HepG2 Assay for Estrogen Response Element (ERE) (AID 2282940). The note with it: HepG2 ERE cis-reporter, Attagene RNA transcript; actives raise or lower the signal. The method, boiled down:
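Readout: reporter mRNA induction by RT-PCR, FAM-labelled primer extension, HpaI digestion and capillary electrophoresis, 24 h after dosing transfected HepG2 cells. Endogenous transcription factors act on cis-element-regulated reporters. Gain or loss fitted against DMSO.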

A short description of experiment [6]: ATG_Ets_CIS: Attagene CIS-FACTORIAL HepG2 Assay for human Erythroblast Transformation Specific (ETS) (AID 2282941). To be noted: HepG2 ETS cis-reporter transcription, actives raise or lower the signal. The method, boiled down: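 After transient cis-reporter transfection, HepG2 cells receive test chemical for 24 h. Reporter mRNA levels, measured by RT-PCR and capillary electrophoresis fluorescence, are analysed bidirectionally relative to the DMSO baseline.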

The target of experiment [7] is Hepatocyte nuclear factor 3-beta (Homo sapiens) (UniProt Q9Y261). The experiment is described as follows: ATG_FoxA2_CIS: Attagene CIS-FACTORIAL HepG2 Assay for human Forkhead box A2 (FOXA2) (AID 2282942). To be noted: HepG2 cis-reporter transcription factor activity, 24 h; actives raise or lower the signal. The method, boiled down: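 Cells: HepG2, transient multiplex reporter transfection. Exposure 24 h. Detection: reporter-specific RT-PCR, fluorescent labelling, restriction digest, capillary electrophoresis. Analysis: bidirectional curve fit, DMSO as negative control.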

A short description of experiment [8]: ATG_FoxO_CIS: Attagene CIS-FACTORIAL HepG2 Assay for human Forkhead box O (FoxO) (AID 2282943). The note with it: HepG2 Attagene cis-reporter, FoxO element, mRNA; actives raise or lower the signal. The method, boiled down:
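Endogenous transcription factor activity read from multiplexed cis-promoter reporter transcripts in transiently transfected HepG2, 24 h after dosing. Reporter RNA measured via RT-PCR plus capillary electrophoresis of FAM-labeled products; gain or loss relative to DMSO.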

The nature of experiment [9]: ATG_GATA_CIS: Attagene CIS-FACTORIAL HepG2 Assay for human GATA Binding Protein (AID 2282944). The note with it: HepG2 GATA cis-element reporter, Attagene multiplex mRNA; actives raise or lower the signal. The method, boiled down: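 Read-out: fluorescent reporter mRNA fragments resolved by capillary electrophoresis after RT-PCR. Human liver HepG2 cells carried transiently transfected cis-regulated reporter constructs; chemicals incubated 24 h; gain or loss of signal fitted relative to DMSO.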

Experiment [10] in a line: ATG_GLI_CIS: Attagene CIS-FACTORIAL HepG2 Assay for human Zinc Finger Protein GLI1 (AID 2282945). To be noted: HepG2, Attagene cis-factorial reporter mRNA, GLI element; actives raise or lower the signal. The method, boiled down: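 Bidirectional curve fits relative to DMSO, using reporter mRNA levels from RT-PCR plus capillary electrophoresis. Cells were HepG2 transiently carrying cis-regulated reporter constructs, harvested 24 h after dosing.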

Experiment [11] addresses Bile acid receptor (Homo sapiens) (UniProt Q96RI1). The experiment in a line: ATG_IR1_CIS: Attagene CIS-FACTORIAL HepG2 Assay for human Nuclear Receptor Subfamily 1 Group H Member 4 (NR1H4), IR1 submotif (AID 2282946). To be noted: IR1 reporter transcription, actives raise or lower the signal. In outline:
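Cells (human HepG2) carry transiently transfected cis-promoter reporter transcription units. Compounds are incubated 24 h, total RNA is reverse-transcribed and amplified, and labelled fragments are resolved by capillary electrophoresis. Curves use DMSO as baseline.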

The nature of experiment [12]: ATG_GRE_CIS: Attagene CIS-FACTORIAL HepG2 Assay for human Glucocorticoid Response Elements (GRE) (AID 2282947). To be noted: HepG2 GRE cis-reporter, Attagene multiplex mRNA; actives raise or lower the signal. The method, boiled down: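 Transient MRTU transfection of human HepG2 liver cells; cis-regulated reporters report endogenous factors. 24 h dosing → RNA isolation → RT-PCR → 6-FAM primer extension → HpaI cut → CE fragment analysis. Bidirectional fit, DMSO negative control.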

Experiment [13] can be described thus: ATG_ISRE_CIS: Attagene CIS-FACTORIAL HepG2 Assay for human Interferon Regulatory Factor 1 (IRF1) binding to an Interferon-Stimulated Response Element (ISRE) (AID 2282948). To be noted: HepG2 ISRE cis-reporter (Attagene), mRNA transcription readout; actives raise or lower the signal. The method, boiled down:
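Quantitation relies on labelled RT-PCR fragments separated by capillary electrophoresis. Human HepG2 cells bearing cis-promoter reporter constructs were treated 24 h; DMSO served as baseline for bidirectional fitting.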

Experiment [14] can be described thus: ATG_M_32_CIS: Attagene CIS-FACTORIAL HepG2 Assay for M32 Transcription Factor (Internal Marker) (AID 2282949).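 Also: background control marker of the multiplexed CIS panel rather than a real target.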 To be noted: HepG2 Attagene cis-factorial M32 reporter, mRNA; actives raise or lower the signal. In outline:
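Fluorescent capillary electrophoresis peaks of HpaI-digested, FAM-labelled RT-PCR reporter products give the signal. Source: transiently transfected human liver HepG2 cells, 24 h after chemical dosing; bidirectional fitting against DMSO.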

A short description of experiment [15]: ATG_M_06_CIS: Attagene CIS-FACTORIAL HepG2 Assay for M06 Transcription Factor (Internal Marker) (AID 2282950). To be noted: HepG2 Attagene CIS-FACTORIAL M06 internal marker reporter; actives raise or lower the signal. In outline: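 Terse: HepG2, transient MRTU transfection (FuGene 6), 24 h dosing; total RNA, oligo(dT) RT, PCR, FAM label, HpaI cut, capillary electrophoresis; bidirectional fit vs DMSO baseline; background-control endpoint.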

Experiment [16] addresses Hypoxia-inducible factor 1-alpha (Homo sapiens) (UniProt Q16665). The experiment in a line: ATG_HIF1a_CIS: Attagene CIS-FACTORIAL HepG2 Assay for human Hypoxia Inducible Factor 1 (HIF1A) (AID 2282951). To be noted: HepG2 Attagene cis-factorial HIF1a reporter transcription; actives raise or lower the signal. In outline: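 HepG2, transient cis-reporter library, 24 h dosing. RNA → RT (oligo dT) → PCR → 6-FAM primer extension → HpaI → CE. Bidirectional curve fit vs DMSO.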

In experiment [17] the target is Hepatocyte nuclear factor 6 (Homo sapiens) (UniProt Q9UBC0). The experiment is described as follows: ATG_HNF6_CIS: Attagene CIS-FACTORIAL HepG2 Assay for human Hepatocyte Nuclear Factor 6 (HNF6) (AID 2282952). To be noted: HepG2 Attagene cis-factorial HNF6 reporter transcription; actives raise or lower the signal. In outline: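 HepG2 cells transiently transfected with cis-element-driven multiplexed reporter units measuring endogenous transcription factor activity. After 24 h exposure, reporter mRNA quantified by RT-PCR, FAM-labelled fragments and capillary electrophoresis; bidirectional fitting versus DMSO.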

The target of experiment [18] is Heat shock factor protein 1 (Homo sapiens) (UniProt Q00613). The experiment in a line: ATG_HSE_CIS: Attagene CIS-FACTORIAL HepG2 Assay for human Heat Shock Transcription Factor 1 (HSE) (AID 2282953). The note with it: HepG2 HSE cis-reporter, Attagene RNA transcription; actives raise or lower the signal. In outline: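 Read-out: fluorescence of reporter-specific RT-PCR fragments separated by capillary electrophoresis. HepG2 carrying transfected cis-element reporter units; 24 h dosing; activity fitted in both directions relative to DMSO baseline.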

Experiment [19] is described as follows: ATG_MRE_CIS: Attagene CIS-FACTORIAL HepG2 Assay for human Metal Responsive Element (MRE) (AID 2282954). To be noted: HepG2 MRE cis-reporter transcription, Attagene multiplex; actives raise or lower the signal. In outline:
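Transient MRTU transfection of HepG2 (FuGene 6); 24 h dosing; total RNA → oligo(dT) RT, PCR, 6-FAM primer extension, HpaI cut, CE. Bidirectional fit vs DMSO.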

Experiment [20] in a line: ATG_PBREM_CIS: Attagene CIS-FACTORIAL HepG2 Assay for human Phenobarbital-responsive Enhancer Module (PBREM) (AID 2282955). The note with it: HepG2 PBREM cis-reporter, Attagene multiplexed transcription; actives raise or lower the signal. The method, boiled down: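 HepG2, transient MRTU transfection, 24 h dosing; RNA → oligo(dT) RT → PCR → 6-FAM extension → HpaI → CE. Bidirectional fit vs DMSO.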

Structures are written as SMILES. Values joined by “and” are separate entries in the source; they are usually repeats but may differ in a detail not shown here. Equal entries are not always repeated. Some structures have more than one record in an assay (separate samples or runs), and their calls can disagree. Active and inactive are the calls of the source. The calls were made as follows: active = hit-call score of the fitted dose curve at least 0.9, where 1 is the maximum; inactive = score below 0.9.

Hypoxia-inducible factor 1-alpha (Homo sapiens), sequence (Q16665 whole entry, looked up): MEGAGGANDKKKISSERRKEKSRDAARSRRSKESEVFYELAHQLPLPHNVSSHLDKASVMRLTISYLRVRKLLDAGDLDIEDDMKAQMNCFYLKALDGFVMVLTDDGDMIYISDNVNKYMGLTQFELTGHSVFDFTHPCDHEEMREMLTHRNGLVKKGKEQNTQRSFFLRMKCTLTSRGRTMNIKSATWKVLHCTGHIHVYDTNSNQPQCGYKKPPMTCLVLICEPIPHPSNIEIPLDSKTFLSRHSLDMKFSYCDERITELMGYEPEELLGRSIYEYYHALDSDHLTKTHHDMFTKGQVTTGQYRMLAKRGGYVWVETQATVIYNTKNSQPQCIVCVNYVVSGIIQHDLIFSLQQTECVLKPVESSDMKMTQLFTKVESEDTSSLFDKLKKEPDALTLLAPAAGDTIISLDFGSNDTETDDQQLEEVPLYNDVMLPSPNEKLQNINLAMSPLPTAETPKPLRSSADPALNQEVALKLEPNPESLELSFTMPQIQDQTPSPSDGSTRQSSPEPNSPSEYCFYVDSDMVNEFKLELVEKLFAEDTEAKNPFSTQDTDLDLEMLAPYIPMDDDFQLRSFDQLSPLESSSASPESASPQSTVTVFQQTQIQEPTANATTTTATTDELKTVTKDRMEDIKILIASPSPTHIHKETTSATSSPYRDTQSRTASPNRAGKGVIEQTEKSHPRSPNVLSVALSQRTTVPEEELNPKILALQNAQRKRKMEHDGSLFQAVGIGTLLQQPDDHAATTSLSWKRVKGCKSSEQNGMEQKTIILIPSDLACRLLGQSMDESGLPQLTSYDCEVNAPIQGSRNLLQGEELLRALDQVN
Bile acid receptor (Homo sapiens), sequence (Q96RI1 whole entry, looked up, the tested form may be a part): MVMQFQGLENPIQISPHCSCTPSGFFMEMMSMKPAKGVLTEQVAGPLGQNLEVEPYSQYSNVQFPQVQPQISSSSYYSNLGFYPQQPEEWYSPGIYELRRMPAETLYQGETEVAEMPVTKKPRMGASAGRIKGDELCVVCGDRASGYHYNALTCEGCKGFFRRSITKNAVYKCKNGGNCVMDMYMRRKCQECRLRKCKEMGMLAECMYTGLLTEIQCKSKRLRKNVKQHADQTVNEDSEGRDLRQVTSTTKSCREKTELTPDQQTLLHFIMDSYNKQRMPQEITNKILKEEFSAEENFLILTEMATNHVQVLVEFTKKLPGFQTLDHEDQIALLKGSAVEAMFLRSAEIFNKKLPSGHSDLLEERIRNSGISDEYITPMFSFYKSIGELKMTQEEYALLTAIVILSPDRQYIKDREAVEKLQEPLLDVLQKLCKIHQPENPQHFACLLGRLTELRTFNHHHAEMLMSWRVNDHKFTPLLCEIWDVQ
Heat shock factor protein 1 (Homo sapiens), sequence (Q00613 whole entry, looked up, the tested form may be a part): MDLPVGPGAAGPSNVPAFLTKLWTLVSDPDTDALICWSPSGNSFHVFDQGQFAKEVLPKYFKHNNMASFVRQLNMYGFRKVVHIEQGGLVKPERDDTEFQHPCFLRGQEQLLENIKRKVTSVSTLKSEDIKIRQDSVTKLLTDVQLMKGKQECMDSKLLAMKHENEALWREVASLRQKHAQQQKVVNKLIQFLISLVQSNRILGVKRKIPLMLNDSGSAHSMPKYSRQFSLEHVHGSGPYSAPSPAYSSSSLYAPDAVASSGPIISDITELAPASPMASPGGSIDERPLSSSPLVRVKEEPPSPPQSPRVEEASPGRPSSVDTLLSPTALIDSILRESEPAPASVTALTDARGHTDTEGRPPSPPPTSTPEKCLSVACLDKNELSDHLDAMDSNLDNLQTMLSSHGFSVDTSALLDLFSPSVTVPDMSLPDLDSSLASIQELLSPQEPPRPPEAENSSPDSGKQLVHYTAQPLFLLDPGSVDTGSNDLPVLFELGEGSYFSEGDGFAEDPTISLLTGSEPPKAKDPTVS
Hepatocyte nuclear factor 6 (Homo sapiens), sequence (Q9UBC0 whole entry, looked up, the tested form may be a part): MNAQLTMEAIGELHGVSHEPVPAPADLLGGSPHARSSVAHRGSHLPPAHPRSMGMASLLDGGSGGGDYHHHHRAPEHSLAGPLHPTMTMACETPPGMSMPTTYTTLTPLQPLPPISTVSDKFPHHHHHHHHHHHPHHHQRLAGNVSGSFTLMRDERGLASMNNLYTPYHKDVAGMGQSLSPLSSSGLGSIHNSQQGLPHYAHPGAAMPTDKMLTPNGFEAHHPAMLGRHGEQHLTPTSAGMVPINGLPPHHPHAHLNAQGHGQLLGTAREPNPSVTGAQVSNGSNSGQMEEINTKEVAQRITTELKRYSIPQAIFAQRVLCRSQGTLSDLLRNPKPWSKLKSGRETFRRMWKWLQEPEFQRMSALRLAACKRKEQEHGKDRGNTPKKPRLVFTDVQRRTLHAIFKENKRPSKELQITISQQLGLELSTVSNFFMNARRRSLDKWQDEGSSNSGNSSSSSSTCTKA
Hepatocyte nuclear factor 3-beta (Homo sapiens), sequence (Q9Y261 whole entry, looked up): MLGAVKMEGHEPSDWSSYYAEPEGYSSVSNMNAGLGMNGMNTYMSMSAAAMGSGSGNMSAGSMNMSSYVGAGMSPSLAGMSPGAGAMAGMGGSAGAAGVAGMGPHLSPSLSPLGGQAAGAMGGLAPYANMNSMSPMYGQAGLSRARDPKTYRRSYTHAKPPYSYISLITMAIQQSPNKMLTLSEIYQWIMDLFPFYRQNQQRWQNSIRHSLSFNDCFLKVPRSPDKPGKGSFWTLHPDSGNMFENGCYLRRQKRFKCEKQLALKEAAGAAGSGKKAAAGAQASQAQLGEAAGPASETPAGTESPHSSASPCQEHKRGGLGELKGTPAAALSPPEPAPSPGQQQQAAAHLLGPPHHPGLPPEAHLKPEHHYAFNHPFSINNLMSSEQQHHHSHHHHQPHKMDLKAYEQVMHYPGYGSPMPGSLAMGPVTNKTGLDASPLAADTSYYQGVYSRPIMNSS

As to `O=S(=O)(O)C(F)(F)C(F)(F)C(F)(F)C(F)(F)C(F)(F)C(F)(F)F`, the outcome in [1], in [2], in experiment [3], in experiment [4], in experiment [5] and in experiment [6] was inactive. Further, the result in [7], in experiment [8], in experiment [9], in experiment [10], in [11] and in [12] was inactive. For the same compound, the compound was called inactive in [13], in experiment [14], in experiment [15], in [16], in experiment [17] and in [18]. Moreover, the outcome in experiment [19] and in experiment [20] was inactive. Besides, the AC50 in experiment [5] was 100 µM (active) and 150 µM (active).

As to `O=C(O)C(F)(F)C(F)(F)C(F)(F)C(F)(F)C(F)(F)C(F)(F)C(F)(F)C(F)(F)F`, the outcome in experiment [1], in experiment [2], in experiment [3], in experiment [4], in experiment [6] and in [7] was inactive. Besides, the compound was called inactive in experiment [8], in experiment [9], in experiment [10], in experiment [11], in experiment [12] and in [13]. Moreover, the outcome in [14], in experiment [15], in experiment [16], in experiment [17] and in [19] was inactive. The AC50 in experiment [3] was 150 µM (active) and 50 µM (active); in experiment [5], 39.4 µM (active) and 38.2 µM (active) and 15.2 µM (active); in experiment [13] it was 150 µM (active) and 46.3 µM (active); in [16] it was 50 µM (active); in experiment [19] it was 210 µM (active) and 50 µM (active).

Consider `Cc1ccccc1[N+](=O)[O-]`, for which the result in experiment [1], in experiment [2], in experiment [3], in [4], in experiment [5] and in experiment [6] was inactive. Moreover, the outcome in [7], in [8], in experiment [9], in [10], in experiment [12] and in experiment [13] was inactive. In addition, the compound was classed as inactive in experiment [14], in experiment [15], in experiment [16], in experiment [17], in experiment [19] and in experiment [20].

In the case of `O=C(N[C@H]1CN2CCC1CC2)c1cc2ccoc2cn1`, the result in experiment [1], in experiment [2], in experiment [3], in experiment [4], in [5] and in experiment [6] was inactive. Further, the compound was classed as inactive in [7], in [8], in experiment [9], in experiment [10], in [12] and in experiment [14]. The outcome in experiment [15], in [16], in experiment [17], in experiment [18], in experiment [19] and in [20] was inactive. The AC50 in experiment [13] is 82.4 µM (active).

`O=C(O)C(F)(F)C(F)(F)C(F)(F)C(F)(F)C(F)(F)F`: the outcome in [1], in experiment [2], in [3], in [4], in experiment [5] and in [6] was inactive. The outcome in [7], in experiment [8], in experiment [9], in experiment [10], in experiment [12] and in experiment [13] was inactive. The result in [14], in experiment [15], in experiment [16], in [17], in [18] and in [19] was inactive. Further, the outcome in experiment [20] was inactive. Further, the AC50 in experiment [16] was 5.86 µM (active).
